{
  "source": "PubChem BioAssay AID651821",
  "about": "(The Scripps Research Institute Molecular Screening Center, 2012)",
  "note": "Among all 370,000 compounds or so, about 4,700 (1.3%) were called active. This excerpt belongs to a sample that is enriched for actives. A number with no mark means an inactive call.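 The calls were made as follows: active = inhibition above the plate cutoff, the mean of all test compounds on that plate plus 3 SD (cut at about 35% in these data); inactive = the rest.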",
  "data": [
    {"assay": "small molecules binding CAG repeat RNA – biochemical, fluorescence, primary screen (AID 651821);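 also: 0% = DMSO alone and 100% = 100 µM mitoxantrone as full dye displacement; higher means more dye released from RNA so lower well fluorescence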", "details": "r(CAG) RNA repeat, TO-PRO-1 dye displacement fluorescence; at 3 µM; active compounds read high", "values": [
      {"compound": "Nc1[nH]c(C(=O)c2ccccc2)c(-c2ccc(Cl)cc2Cl)c1C(=O)c1ccccc1", "inhibition": "5.66%"},
      {"compound": "CCc1c(-c2ccccc2OC)ncn1CCc1ccccc1OC", "inhibition": "-2.09%"},
      {"compound": "Cc1c(C(=O)Nc2cccc(Cl)c2)cn2c(nc3ccccc32)c1C#N", "inhibition": "0.68%"},
      {"compound": "Cc1nnc(SCC(=O)NCc2cccs2)[nH]c1=O", "inhibition": "1.73%"},
      {"compound": "COc1ccc(-n2c(COc3ccc(C)cc3)nnc2SCC(=O)Nc2ccc(Oc3ccccc3)cc2)cc1", "inhibition": "5.38%"},
      {"compound": "O=C(NCCC1=CCCCC1)C1CCN(S(=O)(=O)c2ccc(Cl)s2)CC1", "inhibition": "1%"},
      {"compound": "Cc1cccc(C(=O)NC(=S)N2CCN(c3ccc([N+](=O)[O-])cc3)CC2)c1", "inhibition": "1.75%"},
      {"compound": "CN(C)c1ccc(NC(=O)NC2CCCCN(Cc3ccc(Cl)cc3)C2=O)cc1", "note": "(stereo not given)", "inhibition": "5.29%"},
      {"compound": "CCc1nn(CCCC(=O)NC(C)c2ccccc2)c(=O)c2cc3occc3n12", "note": "(stereo not given)", "inhibition": "-1.26%"},
      {"compound": "CCn1cc(C(=O)NCC2COc3ccccc3O2)c2cc(OC)c(OC)cc2c1=O", "note": "(stereo not given)", "inhibition": "53.3% (active)"},
      {"compound": "COc1cccc(/C=C2\\CC3(OC(C)=O)CCCN2C3)c1", "note": "(stereo not given)", "inhibition": "0.45%"},
      {"compound": "Cc1cc(=O)[nH]c(SCC(=O)Nc2ccc(Cl)cc2C)n1", "inhibition": "4.47%"},
      {"compound": "COc1ccc(C(=O)OCCN2CCN(C3CN(Cc4cn(Cc5ccccc5F)nn4)S(=O)(=O)C3)CC2)cc1OC", "note": "(stereo not given)", "inhibition": "1.05%"},
      {"compound": "Cc1c(CC(=O)NCC(=O)NCC(=O)O)c(=O)oc2cc3oc4c(c3cc12)CCCC4", "inhibition": "11.3%"},
      {"compound": "Cc1cc(NS(=O)(=O)c2ccc(NC(=O)CSc3nnc(-c4ccc(C(C)(C)C)cc4)n3Cc3ccco3)cc2)nc(C)n1", "inhibition": "37% (active)"},
      {"compound": "CCOC(=O)c1csc(NC(=O)C2CCCN(S(=O)(=O)c3ccc(Cl)s3)C2)n1", "note": "(stereo not given)", "inhibition": "3.09%"},
      {"compound": "Cc1ccc(CN2CCCCC(NC(=O)C3CCCCC3)C2=O)cc1", "note": "(stereo not given)", "inhibition": "-0.58%"},
      {"compound": "CCN(CCCNC(=O)C1CCN(S(=O)(=O)c2cnc[nH]2)CC1)c1ccccc1", "inhibition": "1.6%"},
      {"compound": "Cc1ccc2cc(/C=N/Nc3ccc(C(=O)O)cc3)c(Cl)nc2c1", "inhibition": "41.6% (active)"},
      {"compound": "O=C(Nc1nc(-c2ccco2)c(-c2ccco2)s1)c1ccco1", "inhibition": "70.5% (active)"},
      {"compound": "O=C(O)c1c(NC(=O)N2CCCC2)sc2c1CCCC2", "inhibition": "3.93%"},
      {"compound": "CNC(=O)COc1ccc(S(=O)(=O)Nc2ccccc2)cc1", "inhibition": "0.86%"},
      {"compound": "CSCC[C@H](NC(=O)OC(C)(C)C)C(=O)N/N=C/c1cc2ccc(C)cc2nc1Cl", "inhibition": "3.07%"},
      {"compound": "Cc1ccccc1Nc1nc(N)nc(COC(=O)CCC(=O)c2ccc(F)cc2)n1", "inhibition": "0.17%"},
      {"compound": "CCC(c1ccc(NC(=O)OC(C)(C)C)cc1)c1cc(OC)cc(OC)c1", "note": "(stereo not given)", "inhibition": "3.19%"},
      {"compound": "CC(C)CNc1cccc2c1S(=O)(=O)N[C@H](C)CO2", "inhibition": "2.72%"},
      {"compound": "N#Cc1c(-c2ccccc2)nc(SCc2cccc(C(F)(F)F)c2)[nH]c1=O", "inhibition": "91.1% (active)"},
      {"compound": "CCc1cc(-c2nnc(SCC(=O)NC3CC3)n2C)cs1", "inhibition": "-0.55%"},
      {"compound": "O=C(Nn1c(SCc2ccc([N+](=O)[O-])cc2)nc2ccccc2c1=O)c1ccc(F)cc1", "inhibition": "25.7%"},
      {"compound": "COc1cccc(CN(C)CC(=O)Nc2sc3c(c2C#N)CCC3)c1", "inhibition": "-1.59%"},
      {"compound": "C#CCN([C@@H](C)C(=O)OCC)S(=O)(=O)c1ccc(Br)cc1F", "inhibition": "2.12%"},
      {"compound": "Cc1ccc(CSCC(N)C(=O)O)cc1", "note": "(stereo not given)", "inhibition": "5.4%"},
      {"compound": "COC(=O)c1cc(S(=O)(=O)N2CCN(c3ccccc3C)CC2)cn1C", "inhibition": "1.46%"},
      {"compound": "COP(=O)(O)CNC(=O)OCc1ccccc1", "inhibition": "3.7%"},
      {"compound": "COc1cccc(CC(=O)N2CCN(C(=O)C(=O)c3cccc(C(F)(F)F)c3)CC2)c1", "inhibition": "-1.34%"},
      {"compound": "Fc1cccc(Cc2c(-c3ccc(Cl)cc3)nc3ccc(Cl)cn23)c1", "inhibition": "20.9%"},
      {"compound": "C/C(=N/OC(=O)c1ccc(Br)cc1)c1ccc(C)cc1", "inhibition": "-2.66%"},
      {"compound": "C=CCc1ccc(OCC(O)CN2CCN(Cc3ccccc3)CC2)c(OC)c1", "note": "(stereo not given)", "inhibition": "-8.04%"},
      {"compound": "COC(=O)C1=C(C)NC(=S)NC1c1ccc(OC)cc1", "note": "(stereo not given)", "inhibition": "1.6%"},
      {"compound": "CN1CCc2ccccc2C1Cc1ccccc1NC(=O)c1sc2ccccc2c1Cl", "note": "(stereo not given)", "inhibition": "-0.7%"},
      {"compound": "Cc1cc2c(nc1C)CCCN2C", "inhibition": "-0.74%"},
      {"compound": "Cc1ccc(NC(=O)CSc2sc3c(O)cc(=O)[nH]c3c2C#N)cc1C", "inhibition": "40.4% (active)"},
      {"compound": "Cc1ccc(C(=O)Nc2ccccc2-c2ccccc2)cc1S(=O)(=O)Nc1ccccc1", "inhibition": "17.1%"},
      {"compound": "CC1(C(=O)NS(=O)(=O)c2ccc(C#N)cc2)CCN1C(=O)c1ccc(C2CCCCC2)cc1", "note": "(stereo not given)", "inhibition": "46.9% (active)"},
      {"compound": "CCN(CC)CCn1c2c(c(SCC(=O)Nc3nc4ccccc4s3)nc1=O)CCCC2", "inhibition": "-6.14%"},
      {"compound": "COc1cc(NS(=O)(=O)c2ccc(N/C=C(\\C=O)c3nc4cc(Cl)ccc4o3)cc2)nc(OC)n1", "inhibition": "60.3% (active)"},
      {"compound": "O=C(COC(=O)/C=C/c1cccc(Cl)c1)NCc1cccs1", "inhibition": "-1.04%"},
      {"compound": "O=C(CN1CCN(C(=O)c2ccco2)CC1)Nc1ccc2c(c1)OCO2", "inhibition": "0.64%"},
      {"compound": "O=C(O)c1cccc(NC(=O)c2cc(-c3cccc(Cl)c3)nc3ccccc23)c1", "inhibition": "49.4% (active)"},
      {"compound": "COc1ccc(CNC(=O)COC(=O)C(CCSC)N2C(=O)c3ccccc3C2=O)cc1", "note": "(stereo not given)", "inhibition": "3.76%"},
      {"compound": "Cc1ccc2c(CN3CCN(S(=O)(=O)c4ccccc4C(F)(F)F)CC3)cc(=O)oc2c1", "inhibition": "10%"},
      {"compound": "Clc1ccccc1CSc1nnc(-c2ccco2)c(-c2ccco2)n1", "inhibition": "54.8% (active)"},
      {"compound": "COC(=O)C1CN(CC(C)C)CCS(=O)(=O)N1Cc1ccc(C)cc1", "note": "(stereo not given)", "inhibition": "2.99%"},
      {"compound": "Cc1ccc(OCCCC(=O)Nc2ccc(S(=O)(=O)Nc3cc(C)nc(C)n3)cc2)cc1", "inhibition": "24.9%"},
      {"compound": "O=C(NC1CCC1)c1ccc(C#CC2CC2)cn1", "inhibition": "4.07%"},
      {"compound": "C=CCOC/C=C/C#CCN(CC=C)Cc1ccc(OC)cc1OC", "inhibition": "-2.46%"},
      {"compound": "Cc1nnc(SC(C(=O)Nc2cc(Cl)cc(Cl)c2)c2ccccc2)[nH]c1=O", "note": "(stereo not given)", "inhibition": "80.2% (active)"},
      {"compound": "CCOC(=O)[C@]12CCCC=C1N(Cc1ccc(OC)cc1)C(=O)[C@@H]2CC(=O)NCc1cccs1", "inhibition": "1.72%"},
      {"compound": "COC(=O)c1c(NC(=O)CN2C(=O)NC(CCc3ccccc3)C2=O)sc2c1CCCCC2", "note": "(stereo not given)", "inhibition": "10%"},
      {"compound": "CC(=O)OCCN1CCCC12CCC(c1ccccc1)CC2", "note": "(stereo not given)", "inhibition": "2.02%"},
      {"compound": "Cc1ccc(-n2c(SCC(=O)Nc3ccc(S(=O)(=O)Nc4nccs4)cc3)nnc2-c2cccnc2)cc1", "inhibition": "60.1% (active)"},
      {"compound": "CCCCNC(=O)C[C@H]1C[C@@]2(C(=O)OC)C(=C[C@H](COCc3ccccc3)O[C@@H]2C)N(Cc2ccc(Cl)cc2Cl)C1=O", "inhibition": "8.58%"},
      {"compound": "CCN1N=C(c2ccccc2)CCC1=O", "inhibition": "-0.41%"},
      {"compound": "Cc1cc(OC(C)C(=O)Nc2ccc(S(=O)(=O)Nc3onc(C)c3C)cc2)cc(C)c1Cl", "note": "(stereo not given)", "inhibition": "75.6% (active)"},
      {"compound": "CCCNC(=O)C1CC(=O)N(c2ccc(OCc3ccccc3)cc2)C1", "note": "(stereo not given)", "inhibition": "1.21%"},
      {"compound": "CCN=C1SC(CC(=O)Nc2ccc(C)cc2)C(=O)N1CC", "note": "(stereo not given)", "inhibition": "-2.97%"},
      {"compound": "O=C(COC(=O)CSc1nnc(-c2ccc(Cl)cc2)o1)Nc1cc(Cl)cc(Cl)c1", "inhibition": "3.94%"},
      {"compound": "CCc1ccc(N2CC(C(=O)Nc3ccc(S(=O)(=O)Nc4nccs4)cc3)CC2=O)cc1", "note": "(stereo not given)", "inhibition": "50.1% (active)"},
      {"compound": "COc1cccc(CNC(=O)CNS(=O)(=O)c2ccc3nc(C)sc3c2)c1OC", "inhibition": "0.91%"},
      {"compound": "Cc1ccccc1CN1CCCCC(NC(=O)Nc2ccccc2F)C1=O", "note": "(stereo not given)", "inhibition": "4.44%"},
      {"compound": "CC(=O)Nc1ccc(S(=O)(=O)NCCc2ccccc2)cc1", "inhibition": "-3.69%"},
      {"compound": "CC1(C(=O)NS(=O)(=O)Cc2cccc(Cl)c2)CCN1C(=O)Cc1ccc(Cl)cc1Cl", "note": "(stereo not given)", "inhibition": "42.9% (active)"},
      {"compound": "COC(=O)Nc1ccc(S(=O)(=O)Nc2cc(OC)nc(OC)n2)cc1", "inhibition": "1.9%"},
      {"compound": "COc1ccc(/C=C/C(=O)c2ccc(NS(=O)(=O)c3ccc(C)cc3)cc2)cc1O", "inhibition": "43% (active)"},
      {"compound": "O=C(Nc1cccc(Cl)c1)OC1CC2CC1[C@H]1CCCCN1[C@H]2Cc1ccccc1", "note": "(stereo not given in full)", "inhibition": "7.48%"},
      {"compound": "O=S1(=O)c2ccc(N3CCN(Cc4ccccc4F)CC3)cc2Oc2ccccc2CN1Cc1cn(Cc2ccc(Cl)cc2)nn1", "inhibition": "12.5%"},
      {"compound": "O=c1cc(CN2CCN(S(=O)(=O)/C=C/c3ccccc3)CC2)c2ccc(O)cc2o1", "inhibition": "40% (active)"},
      {"compound": "COC(=O)c1ccc(CN2C(=O)[C@]3(OCCC=C[C@H]3C)c3c(Br)cccc32)cc1", "inhibition": "0.13%"},
      {"compound": "NC(=O)CCN1CCN(S(=O)(=O)/C=C/c2ccccc2)CC1", "inhibition": "-0.01%"},
      {"compound": "CC1CC1C(=O)OCC(=O)c1c(N)n(C)c(=O)n(C)c1=O", "note": "(stereo not given)", "inhibition": "-4.36%"}
    ]}
  ]
}
